According to paper PMC4552634, “A New Set of Chemical Starting Points with Plasmodium falciparum Transmission-Blocking Potential for Antimalarial Drug Discovery” (PLoS ONE, 2015):
Like-named read-outs stand apart in the source and are kept apart here. Screen size: about 13,000 compounds; about 3,200 (25%) showed an effect of 50% or more. The list shows a part of the results.

System: P. falciparum stage V gametocytes
Set-up: BacTiter-Glo ATP luminescence viability of purified stage V gametocytes in 384-well plates, per cent inhibition versus DMSO
Conditions: 48 h, 5 µM, inhibitor

Row | Compound | % Inhibition [%] | % Inhibition (% Inhibition) [%]
1 | O=C(NCC1Cc2cc(Oc3ccccc3)ccc2O1)c1ccc([N+](=O)[O-])o1 (stereo not drawn) [TCMDC-124802] | 28.95 | –
2 | CC1CN(Cc2cccc(-c3ccc(-c4nc5cc(F)ccc5[nH]4)cc3)c2)CC(C)O1.O=C(O)C(F)(F)F (centres unmarked) [TCMDC-133818] | 13.23 | –
3 | CCCNC[C@@H](O)[C@H](Cc1ccccc1)NC(=O)c1cc(NCC)cc(N2CCCCS2(=O)=O)c1 [TCMDC-135269] | 19.71 | –
4 | O=C(NC1CCN(Cc2ccc3c(c2)OCCO3)CC1)c1ccc(-c2cccc(Cl)c2)s1 [TCMDC-134338] | 2.147 | –
5 | COc1ccc(CNCc2ccc(-c3ccc(CNCCc4ccccc4)cn3)cc2)cn1 [TCMDC-141647] | 26.41 | –
6 | COc1ccc(CN(C)CCCOc2ccc(NC(=O)c3cccc4c(=O)c5cccc(C)c5[nH]c34)cc2)cc1OC [TCMDC-131850] | 23.76 | –
7 | COc1ccc2nccc([C@@H](O)CN3CCC(NCc4cc5ccccc5nn4)CC3)c2c1 [TCMDC-140972] | -3.79 | –
8 | Cc1c(-c2ccc3c(c2)C(NCCCN2CCCCC2)CC3)cnc(N)c1C (centres unmarked) [TCMDC-138320] | 53.54 | –
9 | Fc1ccc2[nH]c(-c3ccc(-c4ccc(CNCc5cnn(-c6ccccc6)n5)cc4)cc3)nc2c1.O=C(O)C(F)(F)F [TCMDC-132969] | 45.68 | –
10 | Cc1ccc2c(Cl)c(C(=O)N3CC(C)OC(C)C3)sc2c1 (stereo not drawn) [TCMDC-125624] | 35.35 | –
11 | CC12CCC(=O)N1C(C(=O)Nc1cccc(C(=O)Nc3cccc(C(F)(F)F)c3)c1)CS2 (centres unmarked) [TCMDC-125019] | 77 | –
12 | COc1cccc2cc(C(=O)N[C@@H](CC(C)C)C(=O)N[C@H](C=NN3CC(=O)NC3=O)CC(C)C)oc12 [TCMDC-136063] | 6.388 | –
13 | CCc1c(CCNCCCCCCNCCc2ccc3c(c2C)OCO3)ccc2c1OCO2 [TCMDC-132093] | 97.88 | –
14 | COc1ccc(CON2C(N)=NC(N)=NC2(C)C)cc1OC [TCMDC-131587] | 8.467 | –
15 | CCCNC(=O)c1cncc(-c2ccc(CNCCCc3ccccc3)cc2)c1 [TCMDC-134248] | 11.91 | –
16 | Cc1cc(Nc2ccc(Cl)c(Cl)c2)n2nc(C)nc2n1 [TCMDC-124417] | -6.756 | –
17 | Cc1cc(N(C)C)nc(Nc2ccc(NC(=O)C3CCCCC3)cc2)n1 [TCMDC-124978] | 11.42 | –
18 | CN1C(=O)OC[C@@H]1Cc1ccc2[nH]cc(C3=CCN(Cc4ccccc4)CC3)c2c1 [TCMDC-137790] | 15.2 | –
19 | CCc1cn2c3c(cc(C(=O)N[C@@H](Cc4cccc(Cl)c4)[C@H](O)CNC4CCOCC4)cc13)N(C)S(=O)(=O)CC2 [TCMDC-135650] | 67.17 | –
20 | COc1ccc(CN(C)CCOc2ccc(NC(=O)c3cccc4c(=O)c5cc(SC)ccc5[nH]c34)cc2)cc1OC [TCMDC-131956] | 28.02 | –
21 | CCCN1CCc2c(sc3nc(SCC(=O)Nc4ccc(C)cc4)n(-c4ccc(C)cc4)c(=O)c23)C1 [TCMDC-125451] | 5.583 | –
22 | Cc1n[nH]c(C)c1C1CCN(CC2CCC(NC(=O)/C=C/c3ccc(Cl)c(Cl)c3)CC2)CC1 (centres unmarked) [TCMDC-139624] | 34.25 | –

Row | Compound | % Inhibition [%] | % Inhibition (% Inhibition) [%]
23 | Nc1nc(N)c2c(ccc3c2ccn3CCCF)n1 [TCMDC-138623] | 32.47 | –
24 | CN(C)CCNCc1ccc(-c2ccc(-c3nc4ccc(F)cc4[nH]3)cc2)cc1 [TCMDC-132681] | 40.34 | –
25 | Cc1nc(N2CCC(C)CC2)c2c3c(sc2n1)CCCC3 [TCMDC-125646] | 3.329 | –
26 | CCOc1ccc2nc3cc(NC(=O)c4ccco4)ccc3c(N)c2c1 [TCMDC-125004] | 120.6 | –
27 | Cc1[nH]c2ccccc2c1C1=CCN(CCCCCC23CCCc4cccc(c42)NC3=O)CC1 (centres unmarked) [TCMDC-140463] | -65.61 | –
28 | COc1cc(C)nc2ccc(NC(=O)COCC(=O)Nc3ccc4nc(C)cc(OC)c4c3)cc12 [TCMDC-139461] | 62.71 | –
29 | COc1ccc2nccc(NC(=O)OC3CCC(NCc4ccc5c(n4)NC(=O)CS5)CC3)c2c1 (stereo not drawn) [TCMDC-141555] | -20.26 | –
30 | CC(C)(C)c1ccc(CNC(=O)c2cc(CNC3CCNC3)ccc2O)cc1 (centres unmarked) [TCMDC-140761] | 47.42 | –
31 | CCSc1nc2sc3c(c2c(=O)n1-c1ccccc1)CCN(C)C3 [TCMDC-123852] | 14.1 | –
32 | O=c1cc(NCCCNCc2cccc(SC(F)(F)F)c2)[nH]c2ccccc12 [TCMDC-139420] | -38.07 | –
33 | O=C(/C=C/c1ccc(Cl)c(Cl)c1)NCCCCCN1CCC(c2c[nH]c3ccccc23)C(O)C1 (centres unmarked) [TCMDC-139656] | – | -35.83
34 | O=C(NCCN1CCCCC1)c1ccc(Nc2nccc(Nc3ccc(Oc4ccccc4)cc3)n2)cc1 [TCMDC-138608] | -29.44 | –
35 | CC(C)NCc1cccc(-c2cccc(-c3nc4ccccc4[nH]3)c2)c1 [TCMDC-132748] | 37.6 | –
36 | COc1ccc(C=NNc2nc3ccccc3[nH]2)cc1O [TCMDC-124104] | -79.21 | –
37 | COc1ccc(-c2cc(C(=O)Nc3ccc(CCCN(C)Cc4ccc(OC)c(OC)c4)cc3)c3ccccc3n2)cc1 [TCMDC-131848] | 47.44 | –
38 | Cn1nc(-c2cccc(CN[C@@H]3CCc4ccc(O)cc43)c2)c2cnc(NC3CCCC3)nc21 [TCMDC-135032] | -0.5073 | –
39 | O=C(/C=C/c1ccc(Cl)c(Cl)c1)N1CCC(CN2CCC(c3c(-c4ccc(F)cc4)[nH]c4ccccc34)CC2)CC1 [TCMDC-140654] | 18.04 | –
40 | COc1ccc(/C=C/C(=O)NCCCCCN2CCC(c3c[nH]c4ccccc34)CC2)cc1O [TCMDC-139754] | -52.52 | –
41 | S=C(NCCc1ccccc1)Nc1ccc2ncsc2c1 [TCMDC-139021] | -23.08 | –
42 | COc1ccc(NC(=O)c2ccc(-c3cccc(OCc4ccccc4)c3)cc2)cc1N1CCN(C)CC1 [TCMDC-138991] | -59.54 | –
43 | Cc1cccc2[nH]c(-c3cccc(-c4ccc(NC(=O)CS(C)(=O)=O)cc4)c3)nc12 [TCMDC-136851] | -1.399 | –
44 | CCN(CC)CCNc1ccnc2[nH]c3ccc(C)cc3c12 [TCMDC-131833] | -0.1276 | –

Row | Compound | % Inhibition [%] | % Inhibition (% Inhibition) [%]
45 | Cc1ccc(C2CC(=O)CC(c3ccccn3)C2[N+](=O)[O-])cc1 (centres unmarked) [TCMDC-139131] | 6.685 | –
46 | Fc1cccc2sc(Nc3nc(-c4ccccn4)cs3)nc12 [TCMDC-125542] | 81.67 | –
47 | O=c1cc(NCCCNCc2ccc(C(F)(F)F)c(F)c2)[nH]c2ccccc12 [TCMDC-139428] | -42.45 | –
48 | Cc1ccc(NC(=O)N2CCCN(CCCCCNC(=O)/C=C/c3ccc(Cl)c(Cl)c3)CC2)cc1 [TCMDC-135744] | -49.55 | –
49 | CCS(=O)(=O)c1ccc(-c2cnc3[nH]cc(-c4ccc(N)cc4)c3c2)cc1 [TCMDC-132582] | 93.29 | –
50 | Cc1noc(-c2ccccc2)c1NC(=O)NC1CCN(CCCCCNC(=O)/C=C/c2ccc(Cl)c(Cl)c2)CC1 [TCMDC-135890] | -22.75 | –
51 | CC(=Nc1ccc(Cl)c(Cl)c1)N(C)C [TCMDC-137438] | -6.563 | –
52 | FC(F)(F)c1ccc2[nH]c(-c3ccc(-c4cccc(CNCc5cnn(-c6ccccc6)n5)c4)cc3)nc2c1.O=C(O)C(F)(F)F [TCMDC-132971] | -20.04 | –
53 | COc1ccc(OC)c(-c2cccc(-c3cccc(NC(=O)c4ccc([N+](=O)[O-])o4)c3)n2)c1 [TCMDC-124799] | 113.4 | –
54 | CC(O)C1CCCCN1C(=O)c1cccc(-c2cccc(-c3nc4cc(C(F)(F)F)ccc4[nH]3)c2)c1 (centres unmarked) [TCMDC-132335] | 13.24 | –
55 | CC(CCCCOCCc1ccccc1)NCC(O)c1cc(Cl)c(N)c(Cl)c1 (centres unmarked) [TCMDC-132072] | 16.2 | –
56 | CN1CCC(N2CCN(Cc3cccc(-c4ccc(-c5nc6ccc(F)cc6[nH]5)cc4)c3)CC2)CC1 [TCMDC-133858] | 97.12 | –
57 | Cc1ccc2c(NN=Cc3ccc(N(C)C)cc3)cc(C)nc2c1 [TCMDC-142076] | -47.79 | –
58 | Cc1ccc(C)c(Sc2ccc(NC(=O)CN3CCN(C(=O)c4ccco4)CC3)cc2)c1 [TCMDC-124860] | -17.66 | –
59 | O=C(CNC1=NCCN1)Nc1ccc(NC(=O)Nc2ccc(NC(=O)CNC3=NCCN3)cc2)cc1 [TCMDC-137202] | 4.446 | –
60 | CN(c1ccc(NC(=O)c2ccc(F)cc2)cc1)C1CCN(Cc2cccc(F)c2)C1 (centres unmarked) [TCMDC-135003] | -17.16 | –
61 | CCCCc1ccc(CCNCCCCCCNCCc2ccc(O)c(O)c2)cc1 [TCMDC-131281] | 122.8 | –
62 | O=C(Nc1cccc(CN2CCCN(CC3CC3)CC2)c1)c1ccc(-c2ccccc2)cc1 [TCMDC-141846] | -26.45 | –
63 | CC(C)N1CCN(CCCNc2c3ccccc3nc3ccccc23)CC1 [TCMDC-137547] | 96.57 | –
64 | COc1cc(Cl)c(C)cc1-n1cc(C(=O)c2cc(Br)ccc2O)cc(C#N)c1=O [TCMDC-123630] | -51.04 | –
65 | Cc1cc(NC(=O)NCCN2CCC(NS(=O)(=O)c3ccccc3Cl)C2)c2ccccc2n1 (stereo not drawn) [TCMDC-136142] | -23.32 | –
